# Measured values: PubChem BioAssay (NCATS)
# Inconclusive results are not listed. Entries that show only a call come without a potency. Activity calls are given as the source filed them. The call rests on the fitted dose curve; tested in HEK293 reporter line.
# Assay: qHTS for Inhibitors of the Functional Ribonucleoprotein Complex (vRNP) of Lymphocytic Choriomeningitis Arenaviruses (LCMV): Viability assay - alamar blue signal for LCMV Primary Screen (AID 1347085); further: nearly all actives have a fitted effect of over 80% in size
# Conditions: alamar blue viability counter-screen, LCMV vRNP screen cells; series mostly up to 57.5 µM
row,SMILES,Potency
1,CCc1ccc(CCOc2ccc(CC3SC(=O)NC3=O)cc2)nc1 (centres undefined),inactive
2,CN1CCN(C2=Nc3ccccc3Oc3ccc(Cl)cc32)CC1,inactive
3,Cc1oncc1C(=O)Nc1ccc(C(F)(F)F)cc1,inactive
4,COc1cc2nc(N3CCN(C(=O)c4ccco4)CC3)nc(N)c2cc1OC,inactive
5,COC(=O)N[C@H](C(=O)N[C@@H](Cc1ccccc1)[C@@H](O)CN(Cc1ccc(-c2ccccn2)cc1)NC(=O)[C@@H](NC(=O)OC)C(C)(C)C)C(C)(C)C,inactive
6,CCCCN1C[C@H](O)[C@@H](O)[C@H](O)[C@H]1CO,inactive
7,CN(C)[C@@H]1C(=O)C(C(N)=O)=C(O)[C@@]2(O)C(=O)C3=C(O)c4c(O)ccc(Cl)c4[C@@H](O)[C@H]3C[C@@H]12,inactive
8,NC(=O)C(c1ccccc1)(c1ccccc1)[C@@H]1CCN(CCc2ccc3c(c2)CCO3)C1,inactive
9,Cc1cccc(Nc2ccccc2C(=O)O)c1C,inactive
10,COC(=O)[C@@H]1CC2=CC(=O)CC[C@]2(C)[C@@]23O[C@@H]2C[C@@]2(C)[C@@H](CC[C@@]24CCC(=O)O4)[C@H]13,inactive
11,CS(=O)(=O)OCCCCOS(C)(=O)=O,inactive
12,CC/C(=C(\c1ccccc1)c1ccc(OCCN(C)C)cc1)c1ccccc1,inactive
13,CCC1C(=O)OCC1Cc1cncn1C (centres undefined),inactive
14,OCCN1CCN(CCCN2c3ccccc3Sc3ccc(C(F)(F)F)cc32)CC1,inactive
15,Cc1cnc(C(=O)NCCc2ccc(S(=O)(=O)NC(=O)NC3CCCCC3)cc2)cn1,inactive
16,CC(c1cc2ccccc2s1)N(O)C(N)=O (centres undefined),inactive
17,Cn1c(=O)c2c(ncn2CC(O)CO)n(C)c1=O (centres undefined),inactive
18,O=C(O)P(=O)(O)O,inactive
19,CC1=C(C(=O)O)N2C(=O)[C@@H](NC(=O)[C@H](N)c3ccccc3)[C@H]2SC1,inactive
20,CC[N+](C)(C)c1cccc(O)c1,inactive

row,SMILES,Potency
1,CCOC(=O)[C@H](CCc1ccccc1)N[C@@H](C)C(=O)N1[C@H](C(=O)O)C[C@@H]2CCC[C@@H]21,inactive
2,Nc1[nH]c(=O)ncc1F,inactive
3,O=C1[C@H](CC[C@H](O)c2ccc(F)cc2)[C@@H](c2ccc(O)cc2)N1c1ccc(F)cc1,inactive
4,C[C@H]1c2cccc(O)c2C(O)=C2C(=O)[C@]3(O)C(O)=C(C(N)=O)C(=O)[C@@H](N(C)C)[C@@H]3[C@@H](O)[C@@H]21,inactive
5,CCCN(CCC)CCc1cccc2c1CC(=O)N2,inactive
6,CN1CCN(CCCN2c3ccccc3Sc3ccc(Cl)cc32)CC1,inactive
7,O=NN(CCCl)C(=O)NC1CCCCC1,inactive
8,CCOC(=O)Nc1ccc2c(c1)N(C(=O)CCN1CCOCC1)c1ccccc1S2,inactive
9,Oc1ccc(C2CNCCc3c2cc(O)c(O)c3Cl)cc1 (centres undefined),inactive
10,CC1(C)S[C@@H]2[C@H](NC(=O)C(C(=O)O)c3ccccc3)C(=O)N2[C@H]1C(=O)O (some centres undefined),inactive
11,CCN(CCO)CCCC(C)Nc1ccnc2cc(Cl)ccc12 (centres undefined),inactive
12,C[C@]12CC[C@@H]3c4ccc(O)cc4C[C@@H](CCCCCCCCCS(=O)CCCC(F)(F)C(F)(F)F)[C@H]3[C@@H]1CC[C@@H]2O (some centres undefined),inactive
13,CC(=O)OCC(CCn1cnc2cnc(N)nc21)COC(C)=O,inactive
14,Cc1c(O)cccc1C(=O)N[C@@H](CSc1ccccc1)[C@H](O)CN1C[C@H]2CCCC[C@H]2C[C@H]1C(=O)NC(C)(C)C,inactive
15,C=C[C@H]1CN2CC[C@H]1C[C@@H]2[C@@H](O)c1ccnc2ccc(OC)cc12,inactive
16,Cc1cn[nH]c1,inactive
17,CCOC(=O)c1ncn2c1CN(C)C(=O)c1cc(F)ccc1-2,inactive
18,CC(C)NCC(O)COc1ccc(CCOCC2CC2)cc1 (centres undefined),inactive
19,CCOc1ccccc1OCCN[C@H](C)Cc1ccc(OC)c(S(N)(=O)=O)c1,inactive
